Compound activity from PubChem.
DT40 TDP1 CPT – DT40-hTDP1 cell growth loss with CPT. chicken DT40 Tdp1-/-;hTDP1 cells + 20 nM CPT, ATP luminescence, 48 h. Potency, µM (doses to about 46.2 µM), for inactives: top-dose activity change, negative = growth inhibition, hits mostly inhibitors. 420,000 compounds, 12% hits. AID 686979; also: potency is read from the fitted curve at half-maximal effect; nearly all actives have a fitted effect of over 55% in size
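Chicken DT40 Tdp1-/- cells complemented with human TDP1, 400 cells/well, exposed to compounds plus 20 nM camptothecin for at least 48 h at 37 C; viability read as ATP content by CellTiter-Glo luminescence.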
IL1B secr inh – inflammasome signaling inhibition, IL-1 beta readout. THP-1 LPS/ATP IL-1B secretion, AlphaLISA, 16 h; stronger effect = lower value. activity change, % at 57.5 µM. 360,000 compounds, 4.7% hits. AID 743279; in the data active = activity change below about -50%; inconclusive = mostly about -30% to -49%
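Secreted IL-1B measured by AlphaLISA bead assay after 16 h compound exposure of THP-1 cells; compounds (final up to 57.5 uM) added 1 h before LPS (250 ng/mL) and ATP (1.25 mM) stimulation; lower signal means less secretion.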
DT40 TDP1 no CPT – qHTS for Inhibitors of human tyrosyl-DNA phosphodiesterase 1 (TDP1): qHTS in cells in absence of CPT; DT40 Tdp1-/- hTDP1 cells, no CPT, ATP luminescence, 48 h; Potency, µM (top dose mostly 46.2 µM), inactives show at the highest dose activity change, negative = growth inhibition, most hits filed as inhibitors; 420,000 compounds, 15% hits; also: potency is read from the fitted curve at half-maximal effect; nearly all actives have a fitted effect of over 55% in size
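A cellular qHTS used chicken DT40 cells lacking endogenous Tdp1 but carrying stably transfected human TDP1. Compounds were applied without camptothecin, and cell growth kinetics were judged by ATP-dependent luminescence after ≥48 hr.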
Giardia killer – kills Giardia lamblia. Giardia lamblia trophozoite viability. activity change, % at 7.66 µM, hits read low. 340,000 compounds, 0.15% hits. AID 540267; in the data active = activity change below about -80%; inconclusive = between about -30% and that limit;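 also: parasites exposed to compound for two days anaerobically before the ATP read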
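Giardia trophozoites, 100 cells per well, were exposed to compounds for 48 hrs at 37 deg C under anaerobic conditions; viability was then read as ATP content by bioluminescence after 15-30 min at room temperature.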
ELG1 repair inh – ELG1-dependent DNA repair inhibition | 330,000 compounds, 2.3% hits | HEK293T ELG1-luciferase reporter, luminescence, 16 h; DNA damage induced by 5-fluorouridine | Potency, µM (highest dose often 46.1 µM), inactives show top-dose activity change, negative = inhibition, usual class: inhibitors | AID 504467; also: potency is read from the fitted curve at half-maximal effect; nearly all actives have a fitted effect of over 55% in size
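Luminescence from the luciferase reporter, measured 30 min after ONE-Glo reagent at room temperature, was the read-out. Beforehand, 2,000 cells per well were exposed for 16 hr at 37 °C to 5-fluorouridine together with compound or vehicle.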
TDP1 block – inhibitors of human tyrosyl-DNA phosphodiesterase TDP1; Q9NUW8; recombinant TDP1, AlphaScreen DNA substrate cleavage; Potency, µM (doses to about 130 µM), inactives show at the top dose activity change, negative = inhibition, hits mostly inhibitors; 350,000 compounds, 0.28% hits; also: potency is read from the fitted curve at half-maximal effect; nearly all actives have a fitted effect of over 40% in size
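AlphaScreen read-out: signal falls as enzyme removes the 3' tyrosine-FITC from a 5'-biotinylated DNA oligo (15 nM, 5 min, RT). Enzyme was E. coli-made recombinant Tdp1 at 1 nM, exposed to compound for 15 min beforehand; beads 10 ug/ml, 10 min.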
The depositor's hits bear a star; u = inconclusive; x = not tested or not shown; [ ] = dose if it differs, or a comment. Most compounds without a hit are left out; they make up all but 19% or so of the library. Unless noted, calls follow the shape of the dose curve; as a rule, active = well fitted curve in the direction sought with a large enough effect; inconclusive = small, poorly fitted or top-dose-only effect, or another doubt; inactive = no such curve, though single readings can be large; an effect the other way counts as inactive or inconclusive. % is scaled to controls: 0 for no effect and ±100 for the full control effect.

SMILES	DT40 TDP1 CPT	IL1B secr inh	DT40 TDP1 no CPT	Giardia killer	ELG1 repair inh	TDP1 block
CC(c1ccccc1)N1CCC(CNC(=S)Nc2cccc(Cl)c2)C1 (stereo not given)	u	-80*	u	-8	2%	5%
COc1ccc(OC(C)C(=O)N(C)Cc2nc(-c3ccccc3)no2)cc1 (stereo not given)	3%	34	u	0	-6%	x
COC(=O)CC1=COC2OCC3=CC[C@@H]1C32 (stereo not given in full)	x	x	x	x	x	9%[21 µM]
O=C(COc1ccccc1[N+](=O)[O-])Nc1cccc(S(=O)(=O)N2CCCC2)c1	23µM*	-1	21µM*	-6	16µM*	2%
CN(C(=O)Cc1ccccc1OC(=O)c1ccccc1)c1ccccc1I	x	x	x	2	x	1%
Cc1ccc(NC(=O)CC(C)c2ccccc2)cc1S(=O)(=O)N1CCOCC1 (stereo not given)	u	-9	u	14	u	0%
O=C(O)C1=C[C@H](c2coc3ccccc3c2=O)C[C@H](OCc2ccc(CO)cc2)O1	-2%	14	2%	-7	17%	1%
CCOC(=O)C(C)C(C)=O (stereo not given)	6.5µM*	u	6.5µM*	7	12%	0%
CCC1CCc2sc(C(=O)NCC(c3ccccc3OC)N3CCCC3)cc2C1 (stereo not given)	16µM*	-22	21µM*	10	-7%	2%
CCCn1c(SCC(=O)N2c3ccccc3CCc3ccccc32)nc2c1c(=O)n(C)c(=O)n2C	-26%	14	u	10	-12%	2%
C[C@@H]1O[C@@H](OC2O[C@@H](COc3cc(O)c4c(=O)cc(-c5ccc(O)cc5)oc4c3)[C@@H](O)[C@@H](O)[C@@H]2O)[C@H](O)[C@H](O)[C@H]1O (stereo not given in full)	x	x	x	x	x	5%
COc1ccccc1CNC(=O)C[C@@H]1C[C@H]2c3cc(NC(=O)c4ccc5c(c4)OCO5)ccc3O[C@H]2[C@@H](CO)O1	u	-5	u	x	x	x
CCOc1ccccc1CNC(=O)c1sc2ncccc2c1-n1cccc1	15µM*	x	16µM*	x	x	4%
C=C1[C@@H](O)[C@H](Cc2ccccc2)N(Cc2ccccc2Br)S1(=O)=O	21µM*	-102*	18µM*	-7	x	x
CCOc1ccc(/C=C(\C#N)C(=O)NC2CC2)c(OCC)c1	3%	-54*	-29%	-9	x	x
CCOC(=O)C1Oc2ccccc2C(c2cccc3ccccc23)=C1C(=O)OC (stereo not given)	u	5	u	38	u	-4%[56.1 µM]
CCn1c(SCC(=O)Nc2cc(Cl)ccc2OC)nnc1C1CC1	3%	2	4%	6	4%	4%[0.0935 µM]
CCOC(=O)C(=CNNc1ccccc1)C(=O)OCC	4.6µM*	-15	16µM*	-6	6.5µM*	7%
O=S(=O)(c1ccccc1)N1N=C(c2cccs2)CC1c1ccc(Br)cc1 (stereo not given)	23µM*	0	15µM*	6	-8%	2%
Clc1ccc(CN(Cc2ccccc2)C(c2cccs2)c2nnnn2C2CCCC2)cc1 (stereo not given)	15µM*	-14	15µM*	16	x	-2%
Cc1cc(C)c2nc(N(Cc3cccnc3)C(=O)c3ccc(S(=O)(=O)N(C)C)cc3)sc2c1	u	x	18µM*	x	x	5%
CC(C)C1C(C#N)=C(N)Oc2n[nH]c(-c3ccc4ccccc4c3)c21 (stereo not given)	u	5	10µM*	-2	-5%	8%
CCOc1ccccc1-n1cc2c(c1-c1ccc(OC)cc1)c(=O)n(C)c(=O)n2C	u	x	u	x	x	4%
COc1ccc(-c2csc3ncnc(N4CCN(c5ccc(OC)cc5)CC4)c23)cc1	23µM*	58	13µM*	37	u	10%
CCN(CC(=O)Nc1c(F)cccc1F)C(=O)Cn1[nH]c(=O)c2ccccc2c1=O	u	0	3%	8	15%	0%[56.1 µM]
COc1ccc(NC(=O)C(c2ccc(C#N)cc2)n2c(=O)c(-c3ccco3)nc3ccccc32)cc1 (stereo not given)	-18%	-13	-28%	x	x	x
Cc1cc(-c2onc(C)c2C(=O)Nc2ccc(C(F)(F)F)cc2)no1	4%	27	-2%	11	-10%	-4%
C[C@@]12CCC=C[C@H]1[C@H](c1ccc(/C=C/c3ccccc3)cc1F)N(Cc1ccccc1)C2=O	15µM*	-19	21µM*	10	0%	-1%
Cn1c(O)c(N=NC(=O)Cn2c(C(F)(F)F)nc3ccccc32)c2ccccc21	21µM*	11	13µM*	-3	-23%	4%
CSCCC(c1nc2ccccc2[nH]1)n1c(=O)c(-c2cc3ccccc3[nH]2)nc2ccccc21 (stereo not given)	u	-17	u	x	x	x
